The text below walks through data of PubChem BioAssay (NCI).

Some test systems named below: DU-145 prostate; K-562 leukemia; MALME-3M melanoma; MDA-MB-231 breast; RXF 393 renal; SF-268 CNS; SF-295 CNS; SF-539 CNS; UACC-257 melanoma; M14 melanoma; HCT-15 colon; HT29 colon; SNB-75 CNS; SNB-19 CNS; U251 CNS; PC-3 prostate; SK-MEL-5 melanoma; UACC-62 melanoma; LOX IMVI melanoma; SK-MEL-28 melanoma.
Experiment in all cases: NCI-60 one-dose screen, 48 h (100 = growth as untreated, 0 = no growth, -100 = all killed)
What all share (details): 10 µM unless noted

Compounds without any hit were thinned out: in the full panel of roughly 83,000, 20% have a hit.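 Growth was measured after 48 h exposure to one concentration of compound in 96-well plates. Values under 10 count as active.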 Values without a mark were called inactive. Activity calls are given as the source filed them.

For the molecule `N#Cc1nc(C#N)c(Sc2ccccc2)c(Sc2ccccc2)c1Sc1ccccc1`, the growth was -47.8% (active) in the assay with DU-145 prostate; -41.2% (active) in the assay on K-562 leukemia; -20.6% (active) in the assay with MALME-3M melanoma; -32.7% (active) in the assay on MDA-MB-231 breast; -38.7% (active) in the assay on RXF 393 renal; -67.6% (active) in the assay with SF-268 CNS. Further, the growth is 1.87% (active) in the assay on SF-295 CNS; -86.6% (active) in the assay with SF-539 CNS; -59.2% (active) in the assay with UACC-257 melanoma; -28.9% (active) in the assay with M14 melanoma; -53.7% (active) with HCT-15 colon; -67.2% (active) in the assay on HT29 colon. For the same molecule, the growth is -61.2% (active) in the assay with SNB-75 CNS; -45.7% (active) with SNB-19 CNS; -81.9% (active) in the assay with U251 CNS; 21.5% in the assay on PC-3 prostate; -93.2% (active) with SK-MEL-5 melanoma; -57.2% (active) in the assay on UACC-62 melanoma. Besides, the results for the growth in the assay on LOX IMVI melanoma and in the assay on SK-MEL-28 melanoma were -79.2% (active) and -84.3% (active), respectively.

Regarding `CC(C)CCC[C@@H](C)[C@H]1CC[C@H]2[C@@H](Nc3ccc(O)cc3)CCC[C@]12C`, the growth with DU-145 prostate is 96.5%; with K-562 leukemia, 105%; in the assay with MALME-3M melanoma, 133%; with MDA-MB-231 breast, 109%; in the assay with RXF 393 renal, 70.6%; with SF-268 CNS, 80.2%. Further, the growth with SF-295 CNS was 98.5%; in the assay on SF-539 CNS it was 17.5%; in the assay on UACC-257 melanoma, 42.2%; in the assay on M14 melanoma it was 102%; with HCT-15 colon it was 70.8%; in the assay on HT29 colon, 89.5%. For the same molecule, the growth in the assay with SNB-75 CNS was 75.8%; in the assay on SNB-19 CNS, 111%; in the assay on U251 CNS, 91.8%; in the assay with PC-3 prostate, 33.5%; in the assay with SK-MEL-5 melanoma, 97.9%; in the assay on UACC-62 melanoma, 76.5%. The growth is 34.7% in the assay on LOX IMVI melanoma and 97.9% with SK-MEL-28 melanoma.

With `N=C1C(c2nc(-c3ccc(Br)cc3)cs2)=C(O)CN1Cc1cccnc1`, the growth with DU-145 prostate is 11.9%; in the assay with K-562 leukemia, 49.8%; in the assay on MALME-3M melanoma, 34.1%; with MDA-MB-231 breast, 78.7%; in the assay on RXF 393 renal, 67.1%; in the assay on SF-268 CNS, 38%. Moreover, the growth is 37.2% in the assay with SF-295 CNS; 60.5% with SF-539 CNS; 81% in the assay on UACC-257 melanoma; 69.3% in the assay with M14 melanoma; 87.5% with HCT-15 colon; 65.4% in the assay on HT29 colon. In addition, the growth in the assay on SNB-75 CNS was 15.5%; in the assay on SNB-19 CNS, 75.9%; in the assay on U251 CNS, 56.7%; in the assay with PC-3 prostate, -6.43% (active); in the assay with SK-MEL-5 melanoma it was 79.6%; in the assay on UACC-62 melanoma, 78.2%. Also, the growth was 85.3% with LOX IMVI melanoma and 48.5% in the assay on SK-MEL-28 melanoma.

With `COCCc1ccc(OCC(O)CNC(C)C)cc1` (stereo not given), the growth was 109% in the assay on DU-145 prostate; 101% with K-562 leukemia; 97.5% in the assay on MALME-3M melanoma; 101% with MDA-MB-231 breast; 128% in the assay with RXF 393 renal; 104% in the assay with SF-268 CNS. Besides, the growth is 101% in the assay on SF-295 CNS; 106% with SF-539 CNS; 96.3% in the assay on UACC-257 melanoma; 92.4% in the assay on M14 melanoma; 102% with HCT-15 colon; 98.9% in the assay with HT29 colon. Besides, the growth with SNB-75 CNS was 90.4%; with SNB-19 CNS, 105%; in the assay on U251 CNS, 98.2%; with PC-3 prostate, 96.6%; with SK-MEL-5 melanoma it was 108%; with UACC-62 melanoma, 113%. Further, the growth in the assay with LOX IMVI melanoma was 96.6%; in the assay on SK-MEL-28 melanoma it was 98.9%.

In the case of `O=C1C=C[C@]2(C[C@@H](c3cccc(C(F)(F)F)c3)O[C@@H](c3cccc(C(F)(F)F)c3)O2)O1`, the growth in the assay on DU-145 prostate was 28.7%; in the assay with K-562 leukemia, -4.01% (active); in the assay on MALME-3M melanoma it was 36.4%; in the assay on MDA-MB-231 breast it was -57.2% (active); in the assay on RXF 393 renal it was -0.258% (active); in the assay on SF-268 CNS, -27.1% (active). The growth in the assay with SF-295 CNS is 46.1%; in the assay with SF-539 CNS it was -69.6% (active); in the assay on UACC-257 melanoma it was 59.6%; with M14 melanoma, 44.8%; with HCT-15 colon, -33.8% (active); in the assay with HT29 colon, -24.2% (active). The growth was 57.9% in the assay on SNB-75 CNS; 33.2% in the assay on SNB-19 CNS; 28.6% in the assay on U251 CNS; 7.18% (active) in the assay with PC-3 prostate; -58.2% (active) in the assay on SK-MEL-5 melanoma; -38.6% (active) in the assay on UACC-62 melanoma. In addition, the growth in the assay with LOX IMVI melanoma is -84.6% (active); with SK-MEL-28 melanoma it was 48.6%.

Consider `Cc1cc(NCc2cc(Nc3ccnc4cc(Cl)ccc34)ccc2F)nc(N2CCSCC2)n1`, for which the growth is 23.6% in the assay with DU-145 prostate; -24.9% (active) in the assay on K-562 leukemia; -30.7% (active) with MALME-3M melanoma; -8.18% (active) with MDA-MB-231 breast; -5.98% (active) in the assay on RXF 393 renal; 38.8% in the assay on SF-268 CNS. In addition, the growth in the assay with SF-295 CNS was -57.3% (active); in the assay with SF-539 CNS, -72.2% (active); in the assay on UACC-257 melanoma, 17.6%; in the assay on M14 melanoma, -51.6% (active); in the assay with HCT-15 colon, 1.94% (active); in the assay with HT29 colon, -27.3% (active). The growth is -31.7% (active) with SNB-75 CNS; 42.9% with SNB-19 CNS; -71.4% (active) in the assay on U251 CNS; 26.6% with PC-3 prostate; -13.8% (active) in the assay on SK-MEL-5 melanoma; -54.4% (active) with UACC-62 melanoma. Also, the growth in the assay with LOX IMVI melanoma was -89.2% (active); with SK-MEL-28 melanoma, -64.3% (active).

Take `O=c1oc2ccccc2c(Cl)c1Cl`: the growth with DU-145 prostate was 107%; in the assay on K-562 leukemia, 37.2%; in the assay with MALME-3M melanoma, 58.5%; in the assay with MDA-MB-231 breast, 62.6%; in the assay on RXF 393 renal, 66.6%; in the assay on SF-268 CNS, 86.5%. For the same molecule, the growth in the assay with SF-295 CNS was 106%; in the assay with SF-539 CNS, 81.3%; in the assay on UACC-257 melanoma, 40%; in the assay on M14 melanoma, 17.1%; in the assay with HCT-15 colon it was 38.9%; in the assay on HT29 colon, 105%. The growth is 82.4% with SNB-75 CNS; 91.7% in the assay on SNB-19 CNS; 49.1% in the assay on U251 CNS; 101% in the assay with PC-3 prostate; 46.1% in the assay on SK-MEL-5 melanoma; 74.7% in the assay with UACC-62 melanoma. For the same molecule, the values for the growth in the assay on LOX IMVI melanoma and in the assay on SK-MEL-28 melanoma were 10.5% and 72.4%, respectively.

For `CC(=O)O[C@]1(C(C)=O)CCC2C3C[C@H](C)C4=CC(=O)CC[C@]4(C)C3CC[C@@]21C` (stereo not given in full), the growth is 117% in the assay on DU-145 prostate; 96% in the assay on K-562 leukemia; 82.8% in the assay on MALME-3M melanoma; 71% in the assay with MDA-MB-231 breast; 119% in the assay with RXF 393 renal; 108% with SF-268 CNS. In addition, the growth is 95.7% with SF-295 CNS; 94.1% with SF-539 CNS; 107% in the assay on UACC-257 melanoma; 89% in the assay with M14 melanoma; 92.3% in the assay on HCT-15 colon; 87.7% in the assay on HT29 colon. Also, the growth is 96% with SNB-75 CNS; 96.4% in the assay on SNB-19 CNS; 104% in the assay on U251 CNS; 68.4% in the assay on PC-3 prostate; 81.8% with SK-MEL-5 melanoma; 79.3% in the assay with UACC-62 melanoma. Besides, the figures for the growth in the assay with LOX IMVI melanoma and with SK-MEL-28 melanoma were 95.7% and 108%, respectively.
